A selection: hits, their analogues and other compounds. The true share with any hit is near 1.2%.
ASM inhibitor: Inhibitors of Secretory Acid Sphingomyelinase (S-ASM): qHTS; Sphingomyelin phosphodiesterase (Homo sapiens), P17405; placental ASM, HMU-PC fluorogenic substrate, 60 min; Potency, µM (top dose mostly 57.5 µM), for the others: at the highest dose activity change, negative = inhibition, most hits filed as inhibitors; 340,000 tested, 0.006% active; note: potency is the fitted concentration of half-maximal effect
Target sequence (P17405 47-631 limits assumed): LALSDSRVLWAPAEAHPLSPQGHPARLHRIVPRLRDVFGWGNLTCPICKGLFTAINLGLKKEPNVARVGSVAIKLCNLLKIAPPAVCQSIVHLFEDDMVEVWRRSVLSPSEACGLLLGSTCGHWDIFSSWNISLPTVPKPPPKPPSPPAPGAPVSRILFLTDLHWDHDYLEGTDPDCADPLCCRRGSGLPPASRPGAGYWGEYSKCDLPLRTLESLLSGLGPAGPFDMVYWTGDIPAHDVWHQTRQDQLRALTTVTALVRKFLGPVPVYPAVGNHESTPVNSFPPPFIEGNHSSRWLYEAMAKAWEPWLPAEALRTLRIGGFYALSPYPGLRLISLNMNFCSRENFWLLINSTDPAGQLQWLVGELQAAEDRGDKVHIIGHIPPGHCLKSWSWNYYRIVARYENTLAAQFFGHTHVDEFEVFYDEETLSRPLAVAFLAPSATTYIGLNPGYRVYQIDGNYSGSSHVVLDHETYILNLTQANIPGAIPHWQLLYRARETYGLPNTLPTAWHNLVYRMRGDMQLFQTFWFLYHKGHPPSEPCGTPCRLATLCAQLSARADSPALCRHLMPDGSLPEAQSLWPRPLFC
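Human placenta-derived ASM enzyme was preincubated with compound for 10 minutes at room temperature, then given fluorogenic substrate HMU-PC0 (9 uM final) for 60 minutes at 37 °C; a pH 10 stop preceded fluorescence reading at Ex 386/Em 447 nm.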
mIDH1 inhibitor: qHTS for Inhibitors of mutant isocitrate dehydrogenase 1 (IDH1): qHTS; Isocitrate dehydrogenase [NADP] cytoplasmic (Homo sapiens), O75874; IDH1-R132H enzyme, NADPH consumption, diaphorase/resazurin fluorescence; Potency, µM (highest dose often 76.6 µM), inactives show top-dose activity change, negative = inhibition, most hits filed as inhibitors; 390,000 tested, 0.093% active; note: potency is the fitted concentration of half-maximal effect; % is set by controls: 0 for no effect and ±100 for the full control effect; nearly all actives have a fitted effect of over 65% in size
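IDH1-R132H (0.5 ug/mL) preincubated 30 min with compound, then NADPH (0.016 mM) and alpha-KG (2 mM) added; 80 min at RT, pH 7.5. Remaining NADPH coupled via diaphorase/resazurin to fluorescence (540/590 nm); concentration-response curves normalized to no-enzyme control.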
KCNH2 3.1 inh: qHTS for Inhibitors of KCHN2 3.1: Mutant qHTS | U2OS KCNH2 3.1, thallium flux FluxOr; active compounds read low | activity change, % (tested at about 1.8 µM) | 340,000 tested, 0.95% active | AID 720553, 2013;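 active = maximum activity change below -70%; inconclusive = maximum activity change from -70% to -50%; inactive = maximum activity change above -50%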;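 note: thallium influx rate constant from kinetic fluorescence after stimulation buffer; % is set by controls: 0 for no effect and ±100 for the full control effect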
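Channel expression came from 3.1 mutant virus (1.77 x 10^8 /mL) applied to suspended U2OS cells for 4 h. Flux was tracked with FluxOr dye plus Red40 quencher, and kinetic rate constants normalized to controls.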
KCNH2 WT inh: qHTS for Inhibitors of KCHN2 3.1: Wildtype qHTS; Voltage-gated inwardly rectifying potassium channel KCNH2 (Homo sapiens), Q12809; U2OS, BacMam KCNH2, thallium flux FluxOr; active compounds read low; activity change, % at 1.84 µM; 340,000 tested, 0.37% active; AID 720551, 2013;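 active = maximum activity change below -70%; inconclusive = maximum activity change between -70% and -50%; inactive = maximum activity change above -50%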; note: % is set by controls: 0 for no effect and ±100 for the full control effect
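U2OS cells were transduced with wild-type KCNH2 virus (2.03 x 10^8 / mL) for 4 h at room temperature, then cultured overnight at 37 C. Thallium flux was read with FluxOr dye. Rate constants were normalized to DMSO controls.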
Apoferritin bind: qHTS Assay for Identification of Novel General Anesthetics. Ferritin light chain (Equus caballus), P02791. apoferritin/1-aminoanthracene competitive binding, fluorescence. Potency, µM (series often up to 77.5 µM), inactives show at the highest dose activity change, negative = displacement, actives largely listed as inhibitors. 350,000 tested, 0.074% active. AID 485281, 2010; note: potency is the fitted concentration of half-maximal effect; % is set by controls: 0 for no effect and ±100 for the full control effect; nearly all actives have a fitted effect of over 20% in size
Target sequence (P02791 2-175 limits assumed): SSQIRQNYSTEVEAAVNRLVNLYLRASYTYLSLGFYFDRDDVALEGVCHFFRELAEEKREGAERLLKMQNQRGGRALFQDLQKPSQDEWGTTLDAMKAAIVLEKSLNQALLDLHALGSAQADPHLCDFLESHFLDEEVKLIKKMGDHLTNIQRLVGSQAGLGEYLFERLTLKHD
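Steps: apoferritin (10 uM) was premixed with half-saturated 1-AMA in PBS, compounds were pin-transferred, plates stood 10 min at room temperature, fluorescence was read at 380/535 nm, and curves were fitted with a Hill equation.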
Resorufin autofl: qHTS for Inhibitors of mutant isocitrate dehydrogenase 1 (IDH1): Cherrypicks Autofluorescence Interference. 750 tested, under 10 active. shares compounds with mIDH1 inhibitor. AID 623980, 2012. inhibition of signal, % at 51.2 µM. Resorufin detection reagent fluorescence interference, cell-free;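 note: 0% = wells with normal resorufin and full inhibition = wells lacking resorufin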
IDH1 WT: qHTS for Inhibitors of mutant isocitrate dehydrogenase 1 (IDH1): Cherrypicks in WT IDH1. shares compounds with mIDH1 inhibitor. WT IDH1 enzyme, NADPH diaphorase/resazurin fluorescence. Potency, µM (titrated, usually from 115 µM), for the others: at the highest dose activity change, negative = inhibition, usual class: inhibitors. 750 tested, 9% active;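 note: potency is the fitted concentration of half-maximal effect; 0% = full WT IDH1 enzyme control and full inhibition = no enzyme wells; nearly all actives have a fitted effect of over 55% in size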
IDH1 R132H conf: qHTS for Inhibitors of mutant isocitrate dehydrogenase 1 (IDH1): Confirmation of Cherrypicks; shares compounds with mIDH1 inhibitor; IDH1 R132H enzyme, NADPH diaphorase/resazurin fluorescence; Potency, µM (highest dose often 76.6 µM), for inactives: at the top dose activity change, negative = inhibition, usual class: inhibitors; 750 tested, 83% active; note: potency is the fitted concentration of half-maximal effect; nearly all actives have a fitted effect of over 50% in size
Numbers without * were called inactive; ? = inconclusive; . = no result shown; [ ] = dose if it differs, or a comment. Unless noted, calls come from the whole dose curve; as a rule, active = well fitted curve in the direction sought with a large enough effect; inconclusive = small, poorly fitted or top-dose-only effect, or another doubt; inactive = no such curve, though single readings can be large; an effect the other way counts as inactive or inconclusive.

SMILES	ASM inhibitor	mIDH1 inhibitor	KCNH2 3.1 inh	KCNH2 WT inh	Apoferritin bind	Resorufin autofl	IDH1 WT	IDH1 R132H conf
COc1ccccc1NC(=O)CN1CCN(CC(=O)Nc2ccc(F)cc2)CC1	2.5%	1.0%	?	-36.2	2.2%	.	.	.
COC(=O)c1ccc(NC2(C#N)C(=O)Nc3ccccc32)cc1 (centres undefined)	-3.3%	?	2.4	11.1	-0.5%	-0.8	63.6%	44.7µM*
CCC(C)Nc1nc(N)c([N+](=O)[O-])c(Nc2cc(OC)ccc2OC)n1 (centres undefined)	?	?	1.9	-0.9	-23.2%	1.9	2.0%	28.2µM*
CC[C@]12c3[nH]c4cc(CCC(=O)N(C)C)ccc4c3CCN1C(=O)[C@@H](CC(=O)NC/C=C(\C)CCC=C(C)C)C[C@@H]2C(=O)N1CCN(C(=O)c2ccco2)CC1	-1.5%	?	-10.7	5.4	.	-10.8	-7.4%	31.6µM*
Cc1ccc(C)c(Sc2ccc(NC(=O)CCl)cc2)c1	-2.3%	?	-4.3	-4.5	?	-5.5	-27.3%	39.8µM*
Cc1ccc(C23CC4CC(CC(C(=O)NC(C)C)(C4)C2)C3)cc1	-2.1%	6.0%	-5.7	31.1	-6.2%	.	.	.
O=C1OC2(c3ccc(O)cc3Oc3cc(O)ccc32)c2ccccc21	.	.	.	.	849.9%	.	.	.
CC12CCC(/C(=N/O)C1=O)C2(C)C (centres undefined)	.	.	.	.	0.6%	.	.	.
O=C(CCCc1ccccc1)NC1CC(=O)N(c2ccc(F)cc2)C1 (centres undefined)	.	-12.6%	.	.	5.0%	.	.	.
COc1ccc(OCC(=O)NNC(=S)NC(=O)C2CC2)cc1	4.0%	0.0%	-11.8	-12.2	-12.4%	.	.	.
COc1cc2c(-c3ccc4cc[nH]c4c3)c(-c3ccsc3)oc(=O)c2cc1OC	?	?	-4.1	-7.9	.	-8.4	-1.1%	11.2µM*
COc1ccc(-c2nn3c(-c4ccccc4C)nnc3c3ccccc23)cc1	.	?	.	.	?	-2.0	2.1%	22.4µM*
COc1ccc(NC(=O)c2ccc(CN3CCN(c4ccccc4)CC3)cc2)cc1	-0.3%	0.9%	?	12.7	4.3%	.	.	.
COCc1ccc(CN2CCC(C(=O)Nc3cccc(-c4cscn4)c3)CC2)o1	-4.0%	-8.1%	-1.8	7.2	-9.1%	.	.	.
COc1ccc(N(C(=O)/C=C\C(=O)Nc2ccc(Cl)cc2)C(C(=O)NCc2ccco2)c2ccc(C)cc2)cc1 (centres undefined)	.	?	.	.	-13.3%	0.0	3.5%	-10.9%
CCOc1cc2nc(-c3ccc(OC)c(OC)c3)nc(N3CCOCC3)c2cc1OC	-1.8%	?	5.4	8.9	-22.0%	-13.6	-10.2%	15.8µM*
CCc1c2c(nc3cccc(SC)c13)COC2	.	.	.	.	-0.5%	.	.	.
COC(=O)c1cc(NC(=O)c2cc3sccc3n2Cc2ccc(Cl)cc2)cc(C(=O)OC)c1	.	-1.5%	.	.	-13.1%	.	.	.
COc1cc(NC(=O)c2cc(-c3ccccc3)on2)cc(OC)c1OC	-6.4%	-15.3%	2.7	-3.9	0.8%	.	.	.
CCOc1ccc(S(=O)(=O)Nc2cccc(-c3ccc(OCC)nn3)c2)cc1	.	-21.7%	.	.	-17.0%	.	.	.
CCSc1sccc1C1C(C#N)=C(N)N(c2cccnc2)C2=C1C(=O)CC(C)(C)C2 (centres undefined)	0.3%	58.5µM*	19.0	2.5	-18.2%	-2.9	-5.7%	28.2µM*
Cc1cccc(COCC(Cc2ccccc2)N2CCN(C(=O)c3ccc(C(F)(F)F)cc3)CCC2=O)c1 (centres undefined)	-4.4%	-3.9%[38.3 µM]	4.5	-2.2	7.4%	.	.	.
CCN(CC)C(=O)c1ccc2c(c1)N(Cc1c(F)cccc1Cl)C(=O)c1ccccc1S2	.	31.6µM*	.	.	26.4%	-1.7	?	28.2µM*
Cc1c(O)ccc2c1OCO2	.	.	.	.	-1.5%[15.3 µM]	.	.	.
CCC1=C2CC[C@H]3C(=O)N(c4ccccc4)C(=O)[C@H]3[C@H]2[C@@]2(Cc3ccccc3)C(=NCc3ccccc3)OC(=O)N2C1=O	.	.	.	.	-10.2%	.	.	.
SMILES	ASM inhibitor	mIDH1 inhibitor	KCNH2 3.1 inh	KCNH2 WT inh	Apoferritin bind	Resorufin autofl	IDH1 WT	IDH1 R132H conf
O=P(CCCCCCCCCP(=O)(c1ccccc1)c1ccccc1)(c1ccccc1)c1ccccc1	-7.1%	32.9µM*	0.3	31.2	96.4%	-9.0	1.3%	22.4µM*
Cc1cc(C)c2c(=N)c3ccccc3n(CCCCCCCCn3c4ccccc4c(=N)c4c(C)cc(C)nc43)c2n1	85.0%	52.1µM*	-6.2	-1.2	.	-9.3	1.7%	28.2µM*
CCOc1ccc(NC(=O)CCn2cccn2)cc1	.	-24.4%	.	.	12.1%	.	.	.
Cc1ccccc1N(C(=O)Cc1c[nH]c2ccccc12)C(C(=O)NC1CCCCC1)c1ccco1 (centres undefined)	4.9%	?	-14.9	-6.4	-11.9%	-0.8	0.4%	12.6µM*
Cc1ccc(C)c(S(=O)(=O)N2CCN(c3ncccn3)CC2)c1	-1.7%	1.5%	-9.4	1.6	-10.2%	.	.	.
COc1ccc(Br)cc1/C=N/NC(=O)c1nc(-c2ccccc2)n2c1CCCCC2	-4.3%	?	-23.9	11.1	-12.9%	2.8	1.0%	?
CCc1nc(SCC(=O)N2CC(=O)Nc3ccccc32)c2c(C)c(C)sc2n1	-9.5%	?	10.2	-13.6	-13.1%	7.2	1.8%	31.6µM*

Screening data deposited in PubChem by National Center for Advancing Translational Sciences (NCATS).
